Measured values: ChEMBL document CHEMBL1157539, “Thousands of chemical starting points for antimalarial lead identification” (Nature, 2010)

Assays:
Type in all cases: functional
Plasmodium falciparum [1] = experiment: GSK_TCMDC: Inhibition of Plasmodium falciparum 3D7 in whole red blood cells, using parasite LDH activity as an index of growth. Test compounds present at 2uM
Plasmodium falciparum [2] = experiment: GSK_TCMDC: Inhibition of Plasmodium falciparum Dd2 in whole red blood cells, using parasite LDH activity as an index of growth. Test compounds present at 2uM
HepG2 = experiment: GSK_TCMDC: Percent inhibition of human HepG2 cell line. Test compounds present at 10uM.

SMILES	Inhibition (Plasmodium falciparum [1])	Inhibition (Plasmodium falciparum [2])	Inhibition (HepG2)
O=C(Nc1cccc(C(F)(F)F)c1)Nc1cc(F)c(F)cc1Cl	83%	98%	0%
COc1ccc(NC(C)C(=O)Nc2ccc(Br)cc2)cc1S(=O)(=O)N1CCCCC1 (configuration not stated)	99%	97%	2%
NC(=O)c1ccsc1NC(=O)CNC(c1ccccc1)c1ccccc1	88%	37%	8%
CC(NC(=O)c1ccc(O)c(-c2ccc(Cl)c(Cl)c2)c1)C(=O)NCCN1CCCC1 (configuration not stated)	99%	9%	0%
O=C(CC(=O)C(F)(F)F)c1ccccc1[N+](=O)[O-]	97%	95%	65%
CCNc1cc(C(=O)N[C@@H](Cc2ccccc2)[C@H](O)CNC2CCC(C(C)(C)C)CC2)cc(N2CCCC2=O)c1 (some centres not stated)	98%	98%	38%
COc1ccccc1CNc1ccnc(NCCc2cccc(C(F)(F)F)c2)n1	93%	68%	39%
COc1ccc(NC(=O)c2ccc(Br)c(C)c2)cc1N1CCN(Cc2ccccc2)CC1.O=C(O)C(=O)O	95%	3%	0%
COc1cccc2cc(C(=O)N[C@@H](CC(C)C)C(=O)N[C@H](/C=N/N3C(=O)CN(Cc4ccccc4)C3=O)CCc3ccccc3)oc12	85%	52%	14%
Cc1cccc(OCC2CCN(c3ncc(C(=O)NC4CC4)cc3Cl)CC2)c1	90%	78%	0%
O=C(Nc1ccc(Cl)cc1)c1ccc(CN2CCCN(Cc3cccc(O)c3)CC2)cc1.O=C(O)C(F)(F)F	100%	69%	52%
NCCCNc1ccc(-c2ccc(NC(=O)Nc3cc(C(F)(F)F)ccc3F)cc2)cn1.O=C(O)C(F)(F)F	100%	66%	0%
O=C1c2ccccc2C(=O)N1c1ccc(S(=O)(=O)N2CCOCC2)cc1	94%	0%	0%
COc1ccc2ncc(F)c([C@H](O)CN3CCC(NCc4ccc5c(c4)NC(=O)CO5)CC3)c2c1.Cl	100%	100%	16%
CN1CCCN(Cc2ccc(-c3ccc(NC(=O)c4cccc(Cl)c4)cc3)cc2)CC1.O=C(O)C(F)(F)F	95%	64%	55%
CCCCCCN1CCCN(Cc2ccc(C(=O)Nc3ccc(Cl)cc3)cc2)CC1.O=C(O)C(F)(F)F	89%	54%	50%
CCOC(=O)CCCc1cc(NC2CCN(C)CC2)nc(Nc2ccc(C)cc2)n1	90%	12%	35%
CC(C)[C@H](NC(=O)c1ccc(O)c(-c2ccc(Cl)c(Cl)c2)c1)C(=O)NCCN1CCCC1	98%	83%	4%
Clc1ccc(CNCC2CCN(CC3CCCCC3)CC2)cc1Cl	92%	6%	18%
CCOc1ccc2c(=NN=Cc3ccccc3F)cc(C)[nH]c2c1	100%	77%	0%
NCCCCNc1cc(-c2ccnc(Nc3cccc(Cl)c3)n2)ccn1	94%	91%	46%
O=C(O)C(F)(F)F.c1cc(CNC2CCN(CC3CCCCC3)CC2)cc(-n2ccnc2)c1	100%	97%	3%
Cl.NC1CCN(CCc2ccc(NS(=O)(=O)c3ccc(-c4ccccc4)cc3)cc2)CC1	100%	19%	17%
COc1ccc2nccc(N(C)CC3(O)CCN(CC(O)c4ccc5c(c4)NC(=O)CS5)CC3)c2n1.Cl (configuration not stated)	100%	0%	1%
CN(C)Cc1cccc(-c2ccc(Nc3nccc(NCC(O)c4ccccc4)n3)cc2)c1 (configuration not stated)	100%	77%	75%
CC(CN(C)C)C(=O)Nc1ccc(-c2ccc(-c3nc4cc(F)ccc4[nH]3)cc2)cc1 (configuration not stated)	100%	95%	14%
COc1ccc2nccc([C@@H](O)CN3CCC(NCc4ccc5c(c4)N(C)C(=O)CO5)CC3)c2c1.O=C(O)C(=O)O	100%	95%	0%
O=C(NCCc1ccc(Cl)c(Cl)c1)c1ccc(CNC(=O)c2ccc(O)c(-c3ccc(Cl)c(Cl)c3)c2)cc1	97%	3%	0%
O=C(Nc1ccc(-c2csc(-c3nc4ccccc4[nH]3)c2)cc1)Nc1ccc(Cl)c(Cl)c1	93%	18%	75%
